The values below come from PubChem BioAssay (NCI).

This is part of a sample that, as a whole, favours compounds with a hit. Of some 83,000 tested, about 20% had one in any assay.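 Cell lines were cultured in 96-well plates, exposed to a single compound concentration, and assessed for percent growth 48 hours later.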 Values without a mark were called inactive. Activity calls are given as the source filed them.

For the assay, the system named is NCI-H322M lung. The experiment in a line: NCI-60 one-dose screen, 48 h (100 = growth as untreated, 0 = no growth, -100 = all killed). Conditions: 10 µM unless noted. As for the experimental part:
Growth inhibition of the NCI-H322M human Non-Small Cell Lung tumor cell line is measured as a screen for anti-cancer activity. Cells are grown in 96 well plates and exposed to the test compound for 48 hours. Compounds are tested at a single concentration, which is 10^-5 M for most compounds. The reported endpoint is percent growth (GI% or GIPRCNT), where numbers from 0 - 100% represent growth inhibition, and numbers from -100% - 0 represent cell death. For example, a value of 40 represents 60% growth inhibition. A value of 0 means no net growth occurred over the course of the experiment. A value of -40 indicates 40% of cells at the beginning of the experiment died by the end of the experiment. A value of -100 means all cells are dead at the end of the experiment.
NCI-60 Human Tumor Cell Lines Screen was performed using the standard one-dose NCI protocol, which is described in more detail at https://dtp.cancer.gov/discovery_development/nci-60/default.htm.
Compounds with GIPRCNT values below 10 were considered active. Activity score was based on GIPRCNT using the following formula: […]
Score is 0 for GIPRCNT values of 100 or above, 50 for GIPRCNT values of 0, and 100 for GIPRCNT values of -100.
On to `COc1cc(C(=O)/C=C/c2ccc3nc(-c4cc(F)cc(F)c4)sc3c2)cc(OC)c1OC`, for which the growth is 93%.

With `O=[N+]([O-])c1cc(S(=O)(=O)Oc2ccccc2)ccc1Cl`, the growth was -13.3% (active).

In the case of `Cc1ccc(-c2cc3nc(C(Cl)Cl)nc(-c4ccccc4C)n3n2)cc1`, the growth is 86.6%.

As for `COc1ccc(-c2c(N)n[nH]c2-c2cc3c(c(OC)c2OC)OCO3)cc1`, the growth is 100%.

Consider `COc1ccc(C(=O)NC(=O)Nc2cc3c(cc2F)/C(=C/c2[nH]c(C)c(CCC(=O)O)c2C)C(=O)N3)c(F)c1`, for which the growth is 63.9%.

With `C/C=C/C1=CN2C(=O)c3cc(OC4OC(C)C(NC)C(C)(O)C4O)c(C)cc3N=C[C@@H]2C1` (stereo not given in full), the growth was -20.1% (active).

As to `COc1cc(/C=C/C(=O)N2CCN(C(=O)/C=C/c3cc(OC)c(OC)c(OC)c3)CC2)cc(OC)c1OC`, the growth was 113%.

For the compound `COc1ccc(C2=Nn3c(nnc3-n3nc(C)cc3C)SC2)cc1`, the growth is 44.6%.

In the case of `COc1ccc(Nc2ncccc2C(=O)NCc2cn(Cc3cccc(Oc4ccccc4)c3)nn2)cc1`, the growth is 46.1%.

For `O=C([O][Sn]([O]C(=O)c1ccccn1)([c]1ccccc1)[c]1ccccc1)c1ccccn1`, the growth is 123%.

Regarding `Fc1ccc(-c2nc(-c3nc4ncccc4[nH]3)cc3c2[nH]c2ccccc23)cc1F`, the growth is 64.7%.

For the compound `CC(C)(C)n1cc(-c2ccnc(NCCCNS(=O)(=O)c3ccc(Br)cc3)c2)c(-c2cccc(O)c2)n1`, the growth is 30.9%.

With `CC(C)(C)n1cc(-c2ccnc(NCCNS(=O)(=O)c3ccc(Cl)cc3)c2)c(-c2cccc(O)c2)n1`, the growth is 85.3%.

`CNC(=S)NNC(=O)C1CC1`: the growth is 121%.

For the compound `COc1cc(Nc2ncccc2C(=O)NCc2cn(Cc3cccc(Oc4ccccc4)c3)nn2)cc(OC)c1`, the growth is 65.2%.

With `CC12CCC3C4(C)COC(c5ccco5)OC4CCC3(C)C1CC(C1=CCOC1=O)O2` (stereo not given), the growth is 98.9%.

`COc1ccc2c(c1)[nH]c(=O)c1c3cccc(F)c3cn21`: the growth was 52.4%.

On to `COc1ccc(C(=O)N2NC(=O)/C(=C/c3cn(-c4ccccc4)nc3-c3ccccc3)N=C2c2ccccc2)cc1`, for which the growth was 97.3%.

As for `COc1cc(Cn2cc3c(c2)-c2oncc2CC3)cc(OC)c1OC`, the growth was -2.65% (active).

On to `N/C(=N\C(N)=N\c1nc2ccccc2s1)c1ccncc1`, for which the growth is 96%.

For `C=C1C(=O)O[C@H]2[C@H]1CC/C(Cn1cc(-c3cccc(Cl)c3)nn1)=C\CC[C@@]1(C)O[C@@H]21`, the growth is 66.2%.

For the compound `C=C1C(=O)O[C@H]2[C@H]1CC/C(Cn1cc(CNC(=O)/C=C/c3c[nH]c4ccccc34)nn1)=C\CC[C@@]1(C)O[C@@H]21`, the growth is 101%.

Consider `CCN1CCN(CC(=O)N2c3cccc4cccc(c34)N(C(=O)CN3CCN(CC)CC3)C2c2cn(-c3ccccc3)nc2-c2cccc([N+](=O)[O-])c2)CC1`, for which the growth is 25.3%.

Regarding `O=C(NNC(=O)N1c2ccccc2C=Cc2ccccc21)c1ccc2ccccc2c1`, the growth was 99%.

Turning to `COc1ccc2cc(-c3ccc(-c4ccc(C(=N)N)cc4)s3)ccc2c1`, the growth was 97.7%.

In the case of `CCN(CC)CCCC(C)Nc1c2ccc(Cl)cc2nc2cc(OC)c(OC)cc12` (stereo not given), the growth was 0.383% (active).

For the compound `CC[N+](CC)=c1cc2oc3cc(N(C)C)ccc3nc-2cc1C`, the growth was -28.4% (active).

In the case of `N[C@H]1CN(C(=O)c2cc3cc(Br)c(F)c(F)c3[nH]2)C[C@@H]1O`, the growth is 89.5%.

For `NC1=C(/C(N)=N/O)C(c2ccccc2)c2ccc3ccccc3c2O1` (stereo not given), the growth was 40%.

With `COc1ccc(C2C=C(c3ccc(Cl)cc3)N=C3SC=C(C)N32)c(Br)c1` (stereo not given), the growth is 55.2%.

Take `CC(C)CC1NC(C)(C)CO1` (stereo not given): the growth is 121%.

With `COc1cc(NC(N)=NCCC(C)(C)c2ccc(C(F)(F)F)cc2)ncc1C#N`, the growth is 36.1%.

In the case of `FC(F)(F)c1cccc(-c2cn3c(ccc4ccccc43)n2)c1`, the growth was 97.5%.

Consider `Nc1cccc(-c2nc3sccn3c2-c2ccnc(NCCNS(=O)(=O)c3ccc(C(F)(F)F)cc3)n2)c1`, for which the growth is 42.4%.

For `Clc1cc2c(nn1)Nc1ccccc1S2`, the growth is 97.8%.

On to `Nc1ncnc2c1c(-c1ccc(Oc3ccccc3)cc1)nn2C[C@@H]1SSC[C@@H]1O`, for which the growth was 61.8%.

Take `N=c1ccc2nc3ccc(N)cc3sc-2c1`: the growth was 51.6%.

Consider `CCN(CC)CCC(CNc1ccnc2cc(Cl)ccc12)c1ccc(Cl)cc1` (stereo not given), for which the growth is 34.6%.

Regarding `COC(OC)c1ccccc1`, the growth is 103%.

`COc1ccc(Nc2ncccc2C(=O)NCc2cn(Cc3cccc(Oc4ccccc4)c3)nn2)c(OC)c1`: the growth was 56.1%.
